GPT2 inh: Primary qHTS assay for inhibitors of Glutamate pyruvate transaminase 2 (GPT2). Alanine aminotransferase 2 (Homo sapiens), Q8TD30. Recombinant GPT2, coupled pyruvate oxidase/HRP Amplex Red fluorescence. Potency, µM (top dose mostly 57.7 µM), inactives show top-dose activity change, negative = inhibition, hits mostly inhibitors. 0.25% of 100,000 active. AID 1671188, 2021; note: potency is the fitted concentration of half-maximal effect; % is set by controls: 0 for no effect and ±100 for the full control effect; nearly all actives have a fitted effect of over 60% in size
Target sequence (Q8TD30 whole entry, looked up): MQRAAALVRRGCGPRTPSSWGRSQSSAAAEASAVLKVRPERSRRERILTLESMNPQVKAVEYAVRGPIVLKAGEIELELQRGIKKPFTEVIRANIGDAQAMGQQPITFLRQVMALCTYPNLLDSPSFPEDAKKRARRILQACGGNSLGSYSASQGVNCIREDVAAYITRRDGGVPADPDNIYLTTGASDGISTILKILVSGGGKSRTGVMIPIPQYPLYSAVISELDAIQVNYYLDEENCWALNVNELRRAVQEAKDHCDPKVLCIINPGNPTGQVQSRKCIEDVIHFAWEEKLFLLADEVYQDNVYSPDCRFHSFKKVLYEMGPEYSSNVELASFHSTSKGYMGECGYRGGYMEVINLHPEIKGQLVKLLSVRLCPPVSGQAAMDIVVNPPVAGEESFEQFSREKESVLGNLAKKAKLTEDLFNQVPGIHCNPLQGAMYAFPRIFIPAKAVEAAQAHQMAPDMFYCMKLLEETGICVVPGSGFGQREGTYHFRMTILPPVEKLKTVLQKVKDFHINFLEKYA
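Fluorescence of coupled pyruvate oxidase/HRP/Amplex Red system (50uM Amplex, 30 min, dark) reports pyruvate formed by GPT2. Enzyme reaction: 10ng/uL GPT2, 2mM L-alanine, 250uM a-KG, 30 min room temperature, pH 7.5; 50uM AOA control.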
hNpr1 antagonist: Natriuretic polypeptide receptor (hNpr1) antagonism - Primary qHTS | 1.6% of 76,000 active | Potency, µM (titrated, usually from 46.3 µM), without a hit: at the highest dose activity change, negative = inhibition, hits mostly inhibitors | Atrial natriuretic peptide receptor 1 (Homo sapiens), P16066 | HEK293 hNpr1 GloSensor cGMP, ANP-stimulated luminescence; calls by dose curve; note: potency is the fitted concentration of half-maximal effect; % is set by controls: 0 for no effect and ±100 for the full control effect; nearly all actives have a fitted effect of over 60% in size
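Compound pre-incubated 30 min at room temperature on GloSensor-loaded HEK293 cells stably carrying hNpr1 and the pGS-40F cGMP biosensor. Stimulation uses hNppA at 0.1 nM final; luminescence is taken at baseline and 20 min post-agonist.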
NIH3T3 tox: Cytotoxic Profiling in NIH 3T3 Cell Line of Diverse Libraries Using Quantitative High-Throughput Screening | NIH 3T3 viability, CellTiter-Glo ATP luminescence, 48-72 h | Potency, µM (highest dose often 96.7 µM), for the others: at the highest dose activity change, negative = cytotoxicity, most hits filed as inhibitors | 4.3% of 94,000 active; note: potency is the fitted concentration of half-maximal effect; % is set by controls: 0 for no effect and ±100 for the full control effect; nearly all actives have a fitted effect of over 55% in size
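Cytotoxicity is measured as loss of cellular ATP: NIH 3T3 cells (400/well) are exposed to compound for 48 or 72 hr at 37 °C, then CellTiter-Glo luminescence is imaged after 10 min at room temperature.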
HEK cytotox: Cytotoxic Profiling in HEK 293 Cell Line of Diverse Libraries Using Quantitative High-Throughput Screening | AID 1345083, 2018 | Potency, µM (titrated, usually from 115 µM), inactives show at the highest dose activity change, negative = cytotoxicity, usual class: inhibitors | HEK 293 viability, ATP luminescence (CellTiter-Glo), 48-72 h | 6.6% of 94,000 active; note: potency is the fitted concentration of half-maximal effect; % is set by controls: 0 for no effect and ±100 for the full control effect; nearly all actives have a fitted effect of over 60% in size
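Read-out: CellTiter-Glo ATP luminescence. Cells: HEK 293, 250 cells/well. Exposure: 48 or 72 hr, 37 degree Celsius.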
FLuc inh: Firefly luciferase inhibition profiling of diverse chemical library using quantitative high-throughput screening; Luciferin 4-monooxygenase (Photinus pyralis), P08659; Potency, µM (top dose mostly 115 µM), hits mostly inhibitors; AID 1347043, 2019; 2.5% of 76,000 active; purified P. pyralis luciferase, luminescence, biochemical; note: potency is the fitted concentration of half-maximal effect; % is set by controls: 0 for no effect and ±100 for the full control effect; nearly all actives have a fitted effect of over 65% in size
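Purified 10nM P. pyralis luciferase with 10uM D-luciferin and 10uM ATP in 50mM Tris acetate pH 7.5, 10mM Mg acetate, 0.01% Tween-20, 0.05% BSA. qHTS titration; luminescence read by CCD imager.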
NPR1 antag cnf: Natriuretic polypeptide receptor (hNpr1) antagonism - Confirmation; HEK293 hNpr1 cGMP GloSensor luminescence, ANP-stimulated; Potency, µM (series often up to 57.6 µM), without a hit: at the highest dose activity change, negative = inhibition, usual class: inhibitors; 76% of 1,400 active; shares compounds with hNpr1 antagonist; calls by dose curve; note: potency is the fitted concentration of half-maximal effect; nearly all actives have a fitted effect of over 70% in size
Npr2 selectivity: Natriuretic polypeptide receptor (hNpr2) antagonism - Subtype selectivity assay. HEK293 hNpr2 GloSensor cGMP luminescence, CNP-stimulated. 67% of 1,400 active. AID 1347046, 2019. Potency, µM (titrated, usually from 57.6 µM), for inactives: at the top dose activity change, negative = inhibition, usual class: inhibitors. shares compounds with hNpr1 antagonist; calls by dose curve; note: potency is the fitted concentration of half-maximal effect; nearly all actives have a fitted effect of over 70% in size
FLuc counter: Natriuretic polypeptide receptor (hNpr1) antagonism - Confirmation firefly luciferase (FLuc) inhibition counterscreen; shares compounds with hNpr1 antagonist; purified FLuc enzyme, luminescence, Km substrate; Potency, µM (series often up to 57.6 µM), for inactives: top-dose activity change, negative = inhibition, hits mostly inhibitors; 0.7% of 1,400 active; note: potency is the fitted concentration of half-maximal effect; 0% is about no effect
GloSensor ctrl: Natriuretic polypeptide receptor (hNpr1) antagonism - Counterscreen GloSensor control cell line | shares compounds with hNpr1 antagonist | HEK293 GloSensor cGMP, SNP-stimulated, luminescence | Potency, µM (titrated, usually from 57.6 µM), inactives show at the top dose activity change, negative = inhibition, most hits filed as inhibitors | 69% of 1,400 active | AID 1347051, 2019; calls by dose curve; note: potency is the fitted concentration of half-maximal effect; % is set by controls: 0 for no effect and ±100 for the full control effect; nearly all actives have a fitted effect of over 70% in size
GPT2 conf: Confirmatory qHTS assay for inhibitors of Glutamate pyruvate transaminase 2 (GPT2). shares compounds with GPT2 inh. GPT2 enzyme, coupled Amplex Red pyruvate fluorescence. Potency, µM, most hits filed as inhibitors. 90% of 95 active
* marks the source's active call; other numbers are inactive results; i = inactive; ? = inconclusive; · = no result shown; ! = a repeat was not active; [ ] = another dose, or the depositor's remark. This is a sample that favours compounds with a hit; in the whole collection about 10% have one here. Unless noted, calls come from the whole dose curve; as a rule, active = well fitted curve in the direction sought with a large enough effect; inconclusive = small, poorly fitted or top-dose-only effect, or another doubt; inactive = no such curve, though single readings can be large; an effect the other way counts as inactive or inconclusive.

SMILES | GPT2 inh | hNpr1 antagonist | NIH3T3 tox | HEK cytotox | FLuc inh | NPR1 antag cnf | Npr2 selectivity | FLuc counter | GloSensor ctrl | others
O=S(=O)(c1ccccc1)N1CCC(c2nc(-c3ccccc3)no2)C1 (stereo not given) | 2% | -28% | ? | ? | i | · | · | · | ·
CN(C)c1ccc(-c2nnc([C@H]3CCN(CC4CC4)C3)o2)cc1 | i | 8%[70.6 µM] | 0%[138 µM] | -20%[172 µM] | i | · | · | · | ·
COc1cccc(-c2noc(CC3CCN(C(=O)CCc4ccccc4)CC3)n2)c1 | i | 13µM* | ? | ? | i | 27µM* | 24µM* | -7% | 24µM*
COc1ccc(NC2CCCN(C(=O)c3ccccc3C(F)(F)F)C2)cc1OC (stereo not given) | ? | 2% | -24% | ? | i | · | · | · | · | GPT2 conf=3.9*
CCCn1ncc(N2CCC(C(=O)N(CCCOC)Cc3ccc4c(c3)CCCN4CC)CC2)cc1=O | 10µM* | · | 35µM* | 22µM* | · | · | · | · | · | GPT2 conf=1.7*
O=C(Nc1cnc(-c2ccccc2)nc1)c1cccc(F)c1 | i | -4% | 4% | -16% | ? | · | · | · | ·
O=C(C1CCC1)N1CCC(Oc2ccccc2)C1 (stereo not given) | i | 2% | -16% | -10% | i | · | · | · | ·
CN(C)c1cccc(-c2cnc(NC(=O)c3ccncc3)c3c2CCO3)c1 | i | -3%[70.6 µM] | -25%[138 µM] | ? | i | · | · | · | ·
O=C(Nc1ccc(Oc2ccccc2)cc1)O[C@@H]1CO[C@H]2[C@@H]1OC[C@@H]2NCC1CCCCC1 | -5% | ? | ? | ? | i | 22µM* | 17µM* | -1% | 22µM*
N#CC1CCN(C(=O)c2cc(Br)cn3ccnc23)CC1 | 2%[88.5 µM] | -1%[70.6 µM] | -7%[138 µM] | i | i | · | · | · | ·
COc1ccc(-c2noc(CC3CCN(C(=O)Cc4ccccc4Cl)CC3)n2)cc1 | 1% | 10µM* | ? | ? | i | 17µM* | 22µM* | 1% | 19µM*
COc1ccc(Nc2cc3c(cn2)NCCN(Cc2ccccc2)C3)cc1 | ? | ? | ? | 79µM* | i | · | · | · | · | GPT2 conf=5.6*
O=C(NCc1ccccc1)c1nc2sccn2c1-c1cccc(C(F)(F)F)c1 | -15% | · | -15% | -24% | · | · | · | · | ·
c1cnn(-c2ccc(-c3n[nH]c(C4CCOCC4)n3)cc2)c1 | i | 11% | i | 1% | ? | · | · | · | ·
CNC(=O)c1cccc(-c2cnc(Nc3ccc(N4CCOCC4)cc3)c3c2CCO3)c1 | ? | -7%[70.6 µM] | ? | 79µM* | 0.63µM* | · | · | · | · | GPT2 conf=6.3*
COc1ccc(C2Cn3nnc(C(=O)N4CCN(C(=O)c5ccc(C)s5)CC4)c3CO2)cc1 (stereo not given) | -1% | ? | ? | ? | i | 24µM* | 24µM* | 0% | 24µM*
COc1ccc(C)cc1C(=O)N1CCc2onc(-c3ccccc3F)c2C1 | -2% | 14µM* | -29% | 28µM* | i | 24µM* | 22µM* | -1% | 22µM*
COc1ncccc1-c1nc(-c2c(C)noc2C)cc2[nH]c(C)cc12 | -6%[88.5 µM] | 3%[70.6 µM] | ? | ? | i | · | · | · | ·
COc1cc(N2CCC(N3CCN(C)CC3)CC2)ccc1Nc1ncnc(Nc2ccccc2S(=O)(=O)C(C)C)n1 | 4.3µM*! | · | · | · | · | · | · | · | · | GPT2 conf=1.5*
Cc1ccccc1NC(=O)c1ccc2c(c1)OCCN(CCC(F)(F)F)C2 | i | -1%[70.6 µM] | ? | ? | i | · | · | · | ·
COc1cccc([S+](=O)([O-])N2CCNc3cnc(Nc4ccc(N5CCOCC5)cc4)nc3C2)c1 | 1.1µM* | 2% | -7% | ? | i | · | · | · | · | GPT2 conf=1.2*
O=C(Nc1ccc2ncnc(N3CCCCC3)c2c1)c1cc(F)ccc1F | 0% | -17% | ? | ? | i | · | · | · | ·
COc1ccc(CN2CCc3nc(N4CCN(C)CC4)[nH]c(=O)c3CC2)cc1OC | -3% | 2% | 0% | 12% | i | · | · | · | ·
O=C1Nc2ccc(-c3ccccc3F)cc2C(=O)N2CCN(C(=O)c3ccco3)C[C@@H]12 | 0%[88.5 µM] | 1%[70.6 µM] | ? | ? | i | · | · | · | ·
